This is part of a sample that, as a whole, favours compounds with a hit. Of some 79,000 tested, about 15% had one in any assay. Active and inactive are the calls of the source. No stated cut-off is given here; in the data, active means growth inhibition above about 70%; inactive means the rest.
Columns and labels:
[1] = NCI Yeast Anticancer Drug Screen. Data for the wt1 strain (AID 149);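 further: 0% = growth of vehicle-treated wt1 cultures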; conditions: S. cerevisiae wt1 strain (SPY 50644) growth inhibition, hits give high values
Method in brief: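 The wt1 strain was treated with compounds, and growth was compared with vehicle-treated cultures to give inhibition.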

[2] = NCI Yeast Anticancer Drug Screen. Data for the rad50EPP+ strain (AID 151);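 further: 0% = growth of vehicle-treated control cultures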; conditions: S. cerevisiae rad50 mutant strain, hits give high values
Method in brief: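 rad50EPP+ yeast treated with test compounds. Readout: growth vs vehicle control.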

[3] = NCI Yeast Anticancer Drug Screen. Data for the mgt1 strain (AID 153); conditions: S. cerevisiae mgt1 mutant growth inhibition, hits give high values
Method in brief: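 Growth inhibition relative to vehicle controls was scored for the mgt1 yeast strain after compound exposure.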

[4] = NCI Yeast Anticancer Drug Screen. Data for the rad50 strain (AID 155);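 further: 0% = growth of vehicle-only cultures of the same strain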; conditions: S. cerevisiae rad50 strain growth inhibition, hits give high values
Method in brief: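 Cells are treated with compound, grown, and their growth is then scored against vehicle-only cultures of the same repair-deficient yeast strain.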

[5] = NCI Yeast Anticancer Drug Screen. Data for the mec2-1 strain (AID 157); conditions: S. cerevisiae mec2-1 strain, hits give high values
Method in brief: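 Growth inhibition is read against vehicle-treated controls after compound exposure of the mec2-1 yeast strain, which is defective in DNA damage repair or cell cycle control.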

[6] = NCI Yeast Anticancer Drug Screen. Data for the rad14 strain (AID 159);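 further: 0% = growth of vehicle-treated control cultures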; conditions: S. cerevisiae rad14 strain growth inhibition, hits give high values
Method in brief: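 Readout: yeast growth inhibition, referenced to vehicle-only cultures. Strain bears a defined alteration in DNA damage repair.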

[7] = NCI Yeast Anticancer Drug Screen. Data for the sgs1 mgt1 strain (AID 161);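 further: 0% = growth of cultures given vehicle only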; conditions: S. cerevisiae sgs1 mgt1 strain, hits give high values
Method in brief: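 Growth of a repair-deficient yeast mutant was monitored after compound treatment and expressed as inhibition relative to vehicle-treated cultures.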

[8] = NCI Yeast Anticancer Drug Screen. Data for the CLN2oe strain (AID 163);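 further: 0% = growth of vehicle-only control cultures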; conditions: S. cerevisiae CLN2oe strain, hits give high values
Method in brief: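 Compound-treated yeast; growth vs vehicle ctrl = % inhibition. Genetically altered strain (cell-cycle control).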

[9] = NCI Yeast Anticancer Drug Screen. Data for the cln2 rad14 strain (AID 165);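 further: 0% = growth equal to vehicle treated cultures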; conditions: S. cerevisiae cln2 rad14 strain, hits give high values
Method in brief: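 Growth inhibition, relative to vehicle-treated controls, is the read-out. The test organism is a yeast strain with defined genetic alterations, cln2 rad14.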

[10] = NCI Yeast Anticancer Drug Screen. Data for the bub3 strain (AID 167); conditions: S. cerevisiae bub3 mutant strain, hits give high values
Method in brief: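 Part of a panel of yeast mutants defective in DNA damage repair or cell cycle regulation. Each strain is grown with compound, and inhibition is calculated relative to solvent-treated cultures.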

[11] = NCI Yeast Anticancer Drug Screen. Data for the wt2 strain (AID 169);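 further: 0% = growth of vehicle-treated yeast cultures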; conditions: S. cerevisiae wt2 strain growth inhibition, hits give high values
Method in brief: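 Compound exposure of yeast; growth compared with vehicle controls; inhibition reported.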

[12] = NCI Yeast Anticancer Drug Screen. Data for the mlh1 strain (AID 171);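 further: 0% = growth of vehicle-treated control cultures of the same strain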; conditions: S. cerevisiae mlh1 strain growth inhibition, hits give high values
Method in brief: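 Compounds are applied to a genetically altered yeast strain, and its growth is compared with that of vehicle-treated cultures to give percent inhibition.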

[13] = NCI Yeast Anticancer Drug Screen. Data for the sgs1 strain (AID 173);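 further: 0% = growth of vehicle-only control cultures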; conditions: S. cerevisiae sgs1 mutant, hits give high values
Method in brief: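 Compounds applied to genetically altered yeast; growth compared with vehicle-treated cultures to give % inhibition.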

[14] = NCI Yeast Anticancer Drug Screen. Data for the mlh1 rad18 strain (AID 175); conditions: S. cerevisiae mlh1 rad18 strain growth inhibition, hits give high values
Method in brief: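 Cells of a genetically altered yeast strain, deficient in DNA damage repair, were treated with compound. Their growth was then compared with that of vehicle-treated cultures to give inhibition.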

[15] = NCI Yeast Anticancer Drug Screen. Data for the rad18 strain (AID 177); conditions: S. cerevisiae rad18 mutant growth inhibition, hits give high values
Method in brief: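 Compounds are applied to a repair-deficient yeast strain, and growth is compared with that of vehicle-treated cultures to give percent inhibition.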

[16] = at 5.0 µM (retest, dose inferred, filed as 0.5)
[17] = at 50.0 µM (retest, dose inferred, filed as 5.0)

Measured: growth inhibition

CC[C@@]1(O)C(=O)OCc2c1cc1n(c2=O)Cc2cc3c(NC(=O)CN)cccc3nc2-1
active: [4]; at 33.0 µM 79% | [4]; [17] 72% | [4]; at 50.0 µM 88.2% | [4]; at 100.0 µM 88%
inactive: [1]; at 1.2 µM 1% | [1]; at 3.7 µM -1% | [1]; at 11.0 µM -2% | [1]; at 33.0 µM -3% | [1]; at 100.0 µM 0% | [2]; at 1.2 µM -4% | [2]; at 3.7 µM 2% | [2]; at 11.0 µM 6% | [2]; at 33.0 µM 19% | [2]; at 100.0 µM 49% | [3]; at 1.2 µM -3% | [3]; at 3.7 µM 1% | [3]; at 11.0 µM 0% | [3]; at 33.0 µM -1% | [3]; at 100.0 µM -3% | [4]; at 1.2 µM 8% | [4]; at 3.7 µM 21% | [4]; [16] 1% | [4]; at 11.0 µM 54% | [5]; at 1.2 µM -3% | [5]; at 3.7 µM -4% | [5]; [16] -9% | [5]; at 11.0 µM -3% | [5]; at 33.0 µM 1% | [5]; [17] -5% | [5]; at 50.0 µM -11.8% | [5]; at 100.0 µM 19% | [6]; at 1.2 µM 2% | [6]; at 3.7 µM -4% | [6]; at 11.0 µM 0% | [6]; at 33.0 µM -4% | [6]; at 100.0 µM -1% | [7]; [16] -11% | [7]; [17] -3% | [7]; at 50.0 µM -1.65% | [8]; at 1.2 µM 0% | [8]; at 3.7 µM -2% | [8]; at 11.0 µM -1% | [8]; at 33.0 µM -2% | [8]; at 100.0 µM 0% | [9]; [16] -35% | [9]; [17] -26% | [9]; at 50.0 µM 26.9% | [10]; at 1.2 µM -12% | [10]; at 3.7 µM -6% | [10]; [16] -19% | [10]; at 11.0 µM 8% | [10]; at 33.0 µM 7% | [10]; [17] -3% | [10]; at 50.0 µM 8.3% | [10]; at 100.0 µM -6% | [11]; at 1.2 µM -1% | [11]; at 3.7 µM 1% | [11]; at 11.0 µM 0% | [11]; at 33.0 µM -1% | [11]; at 100.0 µM 0% | [12]; at 1.2 µM -5% | [12]; at 3.7 µM -3% | [12]; at 11.0 µM -3% | [12]; at 33.0 µM -6% | [12]; at 100.0 µM 2% | [13]; at 1.2 µM -2% | [13]; at 3.7 µM -3% | [13]; at 11.0 µM -2% | [13]; at 33.0 µM -1% | [13]; at 100.0 µM 7% | [14]; [16] -12% | [14]; [17] -9% | [14]; at 50.0 µM -0.55% | [15]; at 1.2 µM -18% | [15]; at 3.7 µM -6% | [15]; at 11.0 µM -19% | [15]; at 33.0 µM -8% | [15]; at 100.0 µM -10%

— PubChem BioAssay (NCI)
